High-throughput results as filed in PubChem.
12-LOX inh: Primary qHTS assay for inhibitors of human arachidonate 12S-lipoxygenase (ALOX12): Round 2; Polyunsaturated fatty acid lipoxygenase ALOX12 (Homo sapiens), P18054; purified 12hLO, xylenol orange hydroperoxide absorbance; Potency, µM (top dose mostly 108 µM), without a hit: at the highest dose activity change, negative = inhibition, actives largely listed as inhibitors; 580,000 tested, 1.1% active; AID 1671190, 2021; note: potency is the fitted concentration of half-maximal effect; % is set by controls: 0 for no effect and ±100 for the full control effect
Target sequence (P18054 whole entry, looked up): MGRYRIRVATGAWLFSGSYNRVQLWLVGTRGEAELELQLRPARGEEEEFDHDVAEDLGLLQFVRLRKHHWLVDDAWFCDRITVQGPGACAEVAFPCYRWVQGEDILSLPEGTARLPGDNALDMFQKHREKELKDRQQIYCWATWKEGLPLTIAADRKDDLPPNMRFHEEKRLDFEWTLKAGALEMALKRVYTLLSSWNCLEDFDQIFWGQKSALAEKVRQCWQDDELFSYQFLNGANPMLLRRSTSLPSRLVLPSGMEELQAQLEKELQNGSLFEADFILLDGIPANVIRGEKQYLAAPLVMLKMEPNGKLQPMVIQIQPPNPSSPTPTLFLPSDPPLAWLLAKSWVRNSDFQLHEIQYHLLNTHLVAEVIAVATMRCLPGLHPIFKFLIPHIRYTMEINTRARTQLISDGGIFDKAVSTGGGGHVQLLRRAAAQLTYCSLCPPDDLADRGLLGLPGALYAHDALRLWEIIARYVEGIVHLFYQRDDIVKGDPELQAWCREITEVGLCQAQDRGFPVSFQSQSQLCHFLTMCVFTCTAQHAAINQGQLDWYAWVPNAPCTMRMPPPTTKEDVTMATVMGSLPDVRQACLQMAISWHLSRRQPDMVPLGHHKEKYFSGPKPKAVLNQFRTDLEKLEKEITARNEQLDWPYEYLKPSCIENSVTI
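Hydroperoxide product was detected by ferrous iron/xylenol orange as the 573 to 405 nm absorbance ratio. Arachidonic acid at 40 uM (final) was turned over for 30 min at room temperature by 150 nM human 12hLO, pH 7.0 Hepes buffer, after 15 min compound preincubation.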
Nrf2 inh: Nrf2 qHTS screen for inhibitors; A549 ARE-Fluc reporter, luciferase luminescence, 18-24 h; Potency, µM (highest dose often 46 µM), for the others: top-dose activity change, negative = inhibition, hits mostly inhibitors; 360,000 tested, 2.1% active; note: potency is the fitted concentration of half-maximal effect; % is set by controls: 0 for no effect and ±100 for the full control effect; nearly all actives have a fitted effect of over 60% in size
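Concentration-response testing used A549 ARE_Fluc cells at 5000 cells/well. Following an 18-24 h compound incubation, viability was read by fluorescence (Ex 405/Em 525) and luciferase output by luminescence.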
Nrf2 ARE act: qHTS of Nrf2 Activators; AREc32 ARE-luciferase reporter (MCF7-derived line), luminescence, 24 h; Potency, µM (series often up to 46.1 µM), for the others: at the top dose activation, most hits filed as activators; 410,000 tested, 0.31% active; note: potency is the fitted concentration of half-maximal effect; % of control where 0% means no effect; nearly all actives have a fitted effect of over 65% in size
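AREc32_Fluc, 1000 cells/well, OPTI-MEM + 5% FBS, o/n 37 deg C 5% CO2; 23 nL cpd by pin tool, 24 hr; Steady-Glo 30 min RT, luminescence.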
A549 viability: Nrf2 qHTS screen for inhibitors: counterscreen for cytotoxicity. A549 ARE-Fluc cells, CellTiter-Fluor viability, 18-24 h. Potency, µM (highest dose often 46 µM), without a hit: top-dose activity change, negative = cytotoxicity, most hits filed as inhibitors. 390,000 tested, 0.16% active. AID 504648, 2011; note: potency is the fitted concentration of half-maximal effect; % is set by controls: 0 for no effect and ±100 for the full control effect
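Cytotoxicity counterscreen: CellTiter-Fluor fluorescence was measured in A549 ARE_Fluc cells after 18-24 h of compound exposure in a concentration series. The subsequent BugLite luminescent read reports ARE-luciferase activity.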
ERG-DNA inh: qHTS for Small Molecule Inhibitors of the ERG Ets/DNA interaction | AID 624246, 2012 | 370,000 tested, 0.028% active | fluorescence polarization, His-ERG Ets domain / labelled DNA | Transcriptional regulator ERG (Homo sapiens), P11308 | Potency, µM (titrated, usually from 76.9 µM), without a hit: top-dose FP activity, negative = inhibition, usual class: inhibitors; active = well fitted inhibition curve with a large enough effect in the polarisation, with a control signal flat; inconclusive = small, poorly fitted or top-dose-only effect, or effect the other way, or a change in a side signal; inactive = no such curve, though single readings can be large or run the other way; the % refers to the polarisation;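 note: polarization taken with two DNA probes labelled with fluorescein and Texas red; potency is the fitted concentration of half-maximal effect; % of control where 0% means no effect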
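His-tagged ERG Ets domain (1 uM in the protein solution; 300mM KCl, 50mM Tris-HCl, 1mM EDTA, 1mM DTT, pH 7.5) received compound, then a probe mix of 5 nM fluorescein-DNA and 100nM Texas-615-DNA. Fluorescence polarization was read for both dyes.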
LDHA block: qHTS assay for inhibitors of human lactate dehydrogenase | AID 1347041, 2019 | 480,000 tested, 0.15% active | activity change, % (values are at about 110 or 230 µM) | L-lactate dehydrogenase A chain (Homo sapiens), P00338 | purified LDHA, NADH/diaphorase-resazurin fluorescence; hits give low values; in the data active = activity change below about -30%; inconclusive = mostly about -25% to -30%;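 note: plate controls were DMSO wells for no effect and wells without enzyme for full effect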
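Human LDH5 at 2 nM final in Tris HCl pH 7.4 with 0.06 mM NADH and 0.2 mM pyruvate, reacted 5 minutes at room temperature. Remaining NADH coupled via diaphorase/resazurin; resorufin fluorescence read at 0 and 20 minutes, normalized to enzyme-free and DMSO wells.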
Numbers without * were called inactive. This is a sample that favours compounds with a hit; in the whole collection about 2.7% have one here. Unless noted, calls come from the whole dose curve; as a rule, active = well fitted curve in the direction sought with a large enough effect; inconclusive = small, poorly fitted or top-dose-only effect, or another doubt; inactive = no such curve, though single readings can be large; an effect the other way counts as inactive or inconclusive.

Results for C=CC[C@H](CC(=O)N(CCO)Cc1ccccc1)C(=O)N[C@@H](COC(=O)[C@@H](CC=C)Cc1ccc(F)cc1)Cc1c[nH]c2ccccc12 ?
12-LOX inh: inconclusive; Nrf2 inh: 18µM*; Nrf2 ARE act: -2%; A549 viability: inconclusive; ERG-DNA inh: 10%; LDHA block: 1

What do the screens show for `N#Cc1nc(-c2ccc(Cl)cc2)oc1NCc1ccccc1Cl`?
12-LOX inh: -14%; LDHA block: 17

What do the screens show for `O=[N+]([O-])c1cc(Cl)c(O)c2ncccc12`?
12-LOX inh: 5.6µM*; Nrf2 inh: 21µM*; Nrf2 ARE act: 8%; A549 viability: inconclusive; ERG-DNA inh: 3%; LDHA block: 20

Results for C=CCOc1ccc(NC(=O)c2ccc(C(C)(C)C)cc2)cc1 ?
12-LOX inh: 14%; LDHA block: 4

Results for Cc1cnc(C=NNC(N)=S)c2cccc(N)c12 ?
12-LOX inh: inconclusive; Nrf2 inh: 7.3µM*; Nrf2 ARE act: 3%; A549 viability: inconclusive; ERG-DNA inh: 8%; LDHA block: 34

How did Cc1ccccc1-c1cc(C(=O)Nc2sc(C)c(C)c2C(N)=O)c2ccccc2n1 do in these assays?
12-LOX inh: inconclusive; Nrf2 ARE act: 3%; A549 viability: -21%; ERG-DNA inh: -2%; LDHA block: -5

What do the screens show for `CCOC(=O)c1c(/N=C/c2cc([N+](=O)[O-])ccc2O)sc(C)c1C`?
12-LOX inh: 35µM*; Nrf2 inh: 5%; Nrf2 ARE act: -1%; A549 viability: 8%; ERG-DNA inh: 10%; LDHA block: 0

Results for CC(/C=C/C(=O)c1ccc(C)cc1)=C\c1ccccc1 ?
12-LOX inh: inconclusive; Nrf2 inh: 17%; Nrf2 ARE act: 11µM*; A549 viability: -7%; ERG-DNA inh: 4%; LDHA block: 3

What do the screens show for `O=S(=O)(c1ccc(S(=O)(=O)N(Cc2cccs2)CC2CCCO2)cc1)N1CCCCC1` (stereo not given)?
12-LOX inh: 0%; Nrf2 ARE act: 0%; A549 viability: 4%; ERG-DNA inh: 2%; LDHA block: -3

How did CCOC(=O)C1C(c2cc(OC)c(OC)c(OC)c2)NC(=O)NC1(O)C(F)(F)F (stereo not given) do in these assays?
12-LOX inh: 0%; LDHA block: 6

How did O=C(Nc1cc(C(F)(F)F)ccc1Cl)c1ccc(NC(=O)C(F)(F)F)cc1 do in these assays?
12-LOX inh: -37%; Nrf2 inh: inconclusive; Nrf2 ARE act: 5%; A549 viability: 6%; ERG-DNA inh: 13%; LDHA block: -9

Results for O=C(Nc1ccc(N2CCOCC2)c(S(=O)(=O)Nc2ccc(Cl)cc2)c1)c1cnccn1 ?
12-LOX inh: 8.9µM*; Nrf2 inh: -11%; Nrf2 ARE act: 0%; A549 viability: -1%; ERG-DNA inh: 2%; LDHA block: 0

What do the screens show for `CCCOC(=O)c1cccc(NC(=O)COc2ccc([N+](=O)[O-])cc2)c1`?
12-LOX inh: -2%; Nrf2 inh: inconclusive; Nrf2 ARE act: 1%; A549 viability: -24%; ERG-DNA inh: -6%; LDHA block: -2

What do the screens show for `O=C(N/N=C/c1cccs1)c1cccc(N/N=C/c2cccs2)c1`?
12-LOX inh: inconclusive; LDHA block: -6

How did Cc1nn(-c2ccccc2)c(C)c1/C=N/NC(=O)c1cc(-c2ccc(Br)s2)[nH]n1 do in these assays?
12-LOX inh: 0%; Nrf2 inh: inconclusive; Nrf2 ARE act: 4%; A549 viability: -12%; ERG-DNA inh: -5%; LDHA block: -1

Results for CN1CCc2c(OCC(=O)N3N=C(c4cccs4)CC3c3ccc(F)cc3)cccc2C1=O (stereo not given) ?
12-LOX inh: -27%; Nrf2 inh: inconclusive; Nrf2 ARE act: 4%; A549 viability: -6%; ERG-DNA inh: 2%; LDHA block: 2

Results for O=C(COc1ccc(Cl)cc1Cl)N/N=C/CCc1ccccc1 ?
12-LOX inh: 2%; Nrf2 inh: 6%; Nrf2 ARE act: 0%; A549 viability: 2%; ERG-DNA inh: 0%; LDHA block: -11

What do the screens show for `Cc1ccc(NC(=O)CSc2nnc(CCCCCNC(=O)OC(C)(C)C)o2)c(C)c1`?
12-LOX inh: 2%; Nrf2 inh: 16µM*; Nrf2 ARE act: -1%; A549 viability: -14%; ERG-DNA inh: 0%; LDHA block: -5

How did O=C(CCl)Nc1ccc2c(c1)OCO2 do in these assays?
12-LOX inh: -8%; Nrf2 inh: -1%; Nrf2 ARE act: 14µM*; A549 viability: -3%; ERG-DNA inh: -3%; LDHA block: 7

What do the screens show for `COc1ccc(Cn2c(=O)[nH]c3cc(C(=O)NCc4ccc5c(c4)OCO5)ccc3c2=O)cc1`?
12-LOX inh: inconclusive; Nrf2 inh: inconclusive; Nrf2 ARE act: 3%; A549 viability: -2%; ERG-DNA inh: -4%; LDHA block: -8

Results for CC1CCCCC1NC(=S)NC1CC1 (stereo not given) ?
12-LOX inh: inconclusive; LDHA block: -2

What do the screens show for `N#CC1=C(N)OC2=C(C(=O)CC(c3cccc(Cl)c3)C2)C1c1ccc(Cl)cc1` (stereo not given)?
12-LOX inh: inconclusive; LDHA block: 7

How did Cc1oc(-c2ccccc2)cc1C(=O)Nc1cccc(/C=C/C(=O)O)c1 do in these assays?
12-LOX inh: -12%; Nrf2 inh: 23µM*; Nrf2 ARE act: 2%; A549 viability: -25%; ERG-DNA inh: -1%; LDHA block: 0

What do the screens show for `N#Cc1cccc(NC(=O)Cc2ccc3c(c2)CCC3)c1`?
12-LOX inh: inconclusive; LDHA block: 9

Results for CCNC(=O)CSc1ncnc2cc(-c3ccc(F)cc3)sc12 ?
12-LOX inh: -17%; LDHA block: -7

Results for Fc1ccc(-[n+]2nc(Nc3ccccc3)sc2-c2ccc(OCc3ccccc3)cc2)cc1 ?
12-LOX inh: 40µM*; Nrf2 inh: -7%; Nrf2 ARE act: 5%; A549 viability: -3%; ERG-DNA inh: 22%; LDHA block: -4

How did CC(NC(=O)c1sc2cc([N+](=O)[O-])ccc2c1Cl)C(C)(C)C (stereo not given) do in these assays?
12-LOX inh: 32µM*; Nrf2 inh: -11%; Nrf2 ARE act: 0%; A549 viability: -3%; ERG-DNA inh: -1%; LDHA block: -3

What do the screens show for `COc1nccnc1NS(=O)(=O)c1ccc(NC(=S)NC(=O)c2ccc(F)cc2)cc1`?
12-LOX inh: 35µM*; Nrf2 inh: 2%; Nrf2 ARE act: -1%; A549 viability: 1%; ERG-DNA inh: -18%; LDHA block: -3

What do the screens show for `CCCCC#Cc1ccc(C(=O)NNC(=O)Nc2ccccc2)o1`?
12-LOX inh: -22%; Nrf2 inh: -4%; Nrf2 ARE act: -1%; A549 viability: 6%; ERG-DNA inh: 3%; LDHA block: -39*
